Drawing on PubChem BioAssay (NCATS), this text covers Potency for 9 compounds.

The nature of test [1]: Cell Viability - LYMP1-002 - Assay at 16 hr (AID 948). Also: potency is read from the fitted curve at half-maximal effect. The essentials:
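Acute cytotoxicity is scored as a concentration-dependent fall in intracellular ATP in a human lymphoblastoid line (LYMP1-002) after 16 hr compound exposure at 37 C, measured by luciferase luminescence.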

The nature of test [2]: MultiTox-Fluor Cytotoxicity Assay - LYMP1-002 - Live Cells (AID 955).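 Also: cells exposed to compound for 16 hours.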 Also: potency is read from the fitted curve at half-maximal effect. The method in brief: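 Cells were seeded at 2500 per well and incubated 5 hr. Compounds were then added for 16 hr at 37 C, followed by MultiTox-Fluor reagent for 60 min at room temperature and fluorescence reading of viable-cell protease signal.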
Test [3] is described as follows: MultiTox-Fluor Cytotoxicity Assay - LYMP1-003 - Dead Cells (AID 961).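 Also: cells exposed to compound for 16 h at 37 °C; nearly all actives have a fitted effect of over 70% in size.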 Also: potency is read from the fitted curve at half-maximal effect. The method in brief: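 Acute toxicity is scored as increased dead-cell protease activity in human lymphoblastoid LYMP1-003 cells after 16 h compound exposure in complete culture medium. Activity is normalized to DMSO basal and 15 uM tetraoctylammonium bromide as full response.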
Test [4] in a line: MultiTox-Fluor Cytotoxicity Assay - LYMP1-003 - Live Cells (AID 962).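 Also: cells exposed to compound for 16 hours at 37 °C.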 Also: potency is read from the fitted curve at half-maximal effect. The essentials: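 Acute cytotoxicity is scored as a drop in live-cell protease activity in human lymphoblastoid LYMP1-003 cells after 16 hr compound exposure at 37 C. AC50 values come from Hill-equation modelling of concentration-response data.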
Test [5] is described as follows: Cell Viability - LYMP1-003 - Assay at 24 hr (AID 963). Also: potency is read from the fitted curve at half-maximal effect. The essentials: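 Cytotoxicity is scored as a concentration-dependent fall in ATP-linked luciferase signal in human lymphoblastoid LYMP1-003 cells treated 24 hr at 37 C in complete culture medium.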
Test [6] in a line: Cell Viability - LYMP1-003 - Assay at 40 hr (AID 964). Also: nearly all actives have a fitted effect of over 60% in size. Also: potency is read from the fitted curve at half-maximal effect. The method in brief:
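Luminescent ATP signal (CellTiter-Glo) served as the viability read-out after 40 hr compound treatment of human lymphoblastoid LYMP1-003 cells at 37 C. Decreases in ATP were fitted with the Hill equation to give AC50.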

The nature of test [7]: Cell Viability - LYMP2-003 (AID 965).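 Also: cells exposed to compounds for 24 h before reading; nearly all actives have a fitted effect of over 50% in size.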 The essentials:
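Acute cytotoxicity is scored as a concentration-dependent drop in intracellular ATP, measured by luciferase luminescence in human lymphoblastoid cells treated for 24 hours at 37 C. AC50 values derive from Hill-equation modelling.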

Test [8] is described as follows: Cell Viability - LYMP2-004 (AID 966). Also: nearly all actives have a fitted effect of over 65% in size. Also: potency is read from the fitted curve at half-maximal effect. The method in brief: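 qHTS cytotoxicity: human lymphoblastoid line, 24 hr compound treatment, 37 C, complete medium. Viability read as cellular ATP via luciferase luminescence; tetraoctylammonium bromide served as positive control.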
Test [9] in a line: Cell Viability - LYMP2-005 (AID 967). Also: series mostly up to about 92 µM. The essentials:
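qHTS viability screen in LYMP2-005 cells: 24 h at 37 C with compound, ATP luminescence via CellTiter-Glo, AC50 from Hill curves.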

Test [10] is described as follows: Cell Viability - LYMP2-009 (AID 968). Also: nearly all actives have a fitted effect of over 55% in size. Also: potency is read from the fitted curve at half-maximal effect.
Test [11] can be described thus: Cell Viability - LYMP2-011 (AID 969). Also: nearly all actives have a fitted effect of over 60% in size. Also: potency is read from the fitted curve at half-maximal effect. The method in brief: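 In this qHTS cytotoxicity format, compounds are tested across concentrations on human lymphoblastoid cells in complete medium for 24 hours at 37 C. Viability is taken as cellular ATP measured by luciferase luminescence.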
The nature of test [12]: Cell Viability - LYMP2-013 (AID 970). Also: nearly all actives have a fitted effect of over 55% in size. Also: potency is read from the fitted curve at half-maximal effect. The method in brief: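 Cytotoxicity is scored as a concentration-dependent drop in intracellular ATP in human lymphoblastoid cells after 24 hr compound exposure at 37 C. ATP is quantified by luciferase luminescence, and AC50 values come from Hill-equation modeling.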
A short description of test [13]: Cell Viability - LYMP2-015 (AID 971). Also: nearly all actives have a fitted effect of over 55% in size. Also: potency is read from the fitted curve at half-maximal effect. The method in brief:
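Cells are seeded at 2500 per well and incubated 5 hr at 37 C. Compounds are added across a concentration series for 24 hr at 37 C. CellTiter-Glo is added, and luminescence is read after 30 min at room temperature.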

The nature of test [14]: Cell Viability - LYMP2-017 (AID 972). Also: nearly all actives have a fitted effect of over 55% in size. Also: potency is read from the fitted curve at half-maximal effect. The method in brief: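 Cytotoxicity is scored as a concentration-dependent drop in cellular ATP in a human lymphoblastoid line after 24 hr treatment at 37 C. Values are AC50s from Hill-equation modelling.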
A short description of test [15]: Cell Viability - LYMP2-021 (AID 974). Also: potency is read from the fitted curve at half-maximal effect. The method in brief:
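Loss of cellular ATP, measured with a luciferase-based CellTiter-Glo readout, serves as the toxicity signal in human lymphoblastoid cells treated for 24 hours at 37 C. Potency is reported as AC50 from a standard Hill model.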

Test [16] in a line: MultiTox-Fluor Cytotoxicity Assay - LYMP1-002 - Dead Cells (AID 960).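 Also: cells exposed to compound for 16 h at 37 °C; nearly all actives have a fitted effect of over 60% in size.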 The essentials: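 Cells were plated, rested 5 hr, then treated with compound dilution series for 16 hr at 37 C. After adding substrate reagent and 60 min at room temperature, dead-cell protease fluorescence gave concentration-response curves fitted by the Hill equation.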

Results filed as inconclusive are left out. The source made the active and inactive calls. Calls follow the shape of the dose curve; as a rule, active = well fitted curve in the direction sought with a large enough effect; inconclusive = small, poorly fitted or top-dose-only effect, or another doubt; inactive = no such curve, though single readings can be large; an effect the other way counts as inactive or inconclusive.

Consider `C[C@]12CCC(=O)C[C@@H]1CC[C@@H]1[C@@H]2CC[C@]2(C)[C@@H](O)CC[C@@H]12`, for which the Potency result in test [1], in [2], in test [3], in [4], in test [5] and in [6] was “inactive” each time. Also, the Potency result in test [7], in [8], in test [9], in test [10], in [11] and in test [12] was “inactive” each time. Also, the Potency entry in test [13], in test [14] and in [15] was “inactive” each time.

For `CC(C)(C)c1cc(O)ccc1O`, the Potency result in test [1], in test [2], in test [16], in test [3], in test [4] and in test [5] was “inactive” in each case. The Potency result in [6] and in [7] was “inactive” in each case. The Potency was 39.8 µM (active) in test [8]; 50.1 µM (active) in test [10]; 50.1 µM (active) in test [12]; 50.1 µM (active) in test [13]; 50.1 µM (active) in test [14]; 50.1 µM (active) in test [15].

On to `Oc1cc(Cl)c(Cl)cc1Cl`, for which the Potency entry in test [1], in [2], in test [16], in [3], in test [4] and in [5] was “inactive” each time. Further, the Potency result in test [6], in test [7], in [8], in [9], in test [10] and in test [11] was “inactive” in each case. Also, the Potency entry in test [12], in [13], in [14] and in [15] was “inactive” throughout.

In the case of `ClC=C(Cl)Cl`, the Potency entry in [1], in test [2], in test [3], in test [4], in test [5] and in test [6] was “inactive” each time. Moreover, the Potency entry in test [7], in [8], in [9], in test [10], in test [11] and in [12] was “inactive” throughout. The Potency result in [13], in test [14] and in [15] was “inactive” each time.

`CCCCCl`: the Potency result in test [1], in test [2], in test [16], in test [3], in test [4] and in test [5] was “inactive” throughout. In addition, the Potency entry in test [6], in test [7], in test [8], in test [10], in test [11] and in test [12] was “inactive” each time. The Potency entry in test [13], in test [14] and in test [15] was “inactive” in each case.

In the case of `COc1ccc2c(c1OC)C(=O)OC2C1c2cc3c(cc2CCN1C)OCO3` (centres undefined), the Potency entry in test [1], in test [2], in test [16], in [3], in test [4] and in [5] was “inactive” in each case. For the same compound, the Potency entry in test [6], in test [7], in [8], in test [9], in test [10] and in [11] was “inactive” throughout. For the same compound, the Potency result in test [12], in test [13], in [14] and in test [15] was “inactive” throughout.

For the compound `ClCC1CO1` (centres undefined), the Potency result in test [1], in test [2], in test [16], in test [3], in test [4] and in test [5] was “inactive” throughout. For the same compound, the Potency entry in test [6], in test [7], in test [8], in test [11], in test [12] and in test [13] was “inactive” throughout. In addition, the Potency result in [14] and in [15] was “inactive” in each case.

Turning to `COC1=CC(=O)O[C@@H](/C=C/c2ccccc2)C1`, the Potency entry in test [1], in test [2], in test [16], in [3], in [4] and in test [5] was “inactive” throughout. The Potency entry in test [6], in [7], in [8], in test [9], in [10] and in [11] was “inactive” in each case. The Potency result in test [12], in test [13], in test [14] and in test [15] was “inactive” in each case.

`C[C@H]1CC[C@@H]2[C@@H](C)[C@H]3[C@H](C[C@H]4[C@@H]5CC=C6CC(O[C@@H]7O[C@H](CO)[C@H](O)[C@H](O[C@@H]8O[C@H](CO)[C@@H](O)[C@H](O)[C@H]8O)[C@H]7O[C@H]7O[C@@H](C)[C@H](O)[C@@H](O)[C@H]7O)CC[C@]6(C)[C@H]5CC[C@]34C)N2C1` (some centres undefined): the Potency in [1] was 31.6 µM (active); in [2] it was 12.6 µM (active); in [3] it was 20 µM (active); in test [4], 25.1 µM (active); in test [5], 20 µM (active); in test [6], 39.8 µM (active). Further, the Potency in test [8] is 50.1 µM (active); in test [10] it was 39.8 µM (active); in test [11], 39.8 µM (active); in [12], 39.8 µM (active); in [14], 50.1 µM (active); in test [15] it was 50.1 µM (active). In test [16], the Potency result is “inactive”.
